# Measured values published in PubChem BioAssay (EPA / NIEHS).
# Results filed as inconclusive are left out. Active and inactive are the calls of the source. The calls were made as follows, unless noted: active = hit-call score of the fitted dose curve at least 0.9, where 1 is the maximum; inactive = score below 0.9.
# Columns and labels:
# [1] = ACEA_ER_80hr: ACEA Biosciences xCELLigence Real-Time Cell Analysis on Estrogen Receptor Agonism for Proliferation (AID 2282667; active = hit-call score of the fitted dose curve at least 0.9, where 1 is the maximum); details: T47D proliferation, impedance (xCELLigence), 80 h
# Outline: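 T47D human breast cells were seeded on electrode plates, monitored overnight, then exposed continuously to compounds in eight-point 1:4 dilutions from 100 uM (max 0.5% DMSO). Impedance-based growth was read at 80 h, fitted upward relative to DMSO.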
# [2] = ATG_CRE_CIS: Attagene CIS-FACTORIAL HepG2 Assay for human cAMP Responsive Element (CRE) binding protein 3 (AID 2282926); details: HepG2 CRE cis-reporter, Attagene multiplexed mRNA; actives raise or lower the signal
# Outline: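 Capillary electrophoresis of 6-FAM-labelled, HpaI-digested PCR products quantified reporter transcripts. These came from HepG2 transiently transfected with cis-element reporters and exposed to test chemicals for 24 hours, with DMSO defining baseline activity.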
# [3] = molecular target: CCAAT/enhancer-binding protein beta (Homo sapiens) (UniProt P17676); assay: ATG_C_EBP_CIS: Attagene CIS-FACTORIAL HepG2 Assay for human CCAAT/Enhancer Binding Protein (C/EBP) beta (AID 2282927); details: HepG2 Attagene cis-factorial transcription factor reporter; actives raise or lower the signal
# Outline: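 RT-PCR/capillary electrophoresis fluorescence of reporter mRNA, 24 h post-dose, in HepG2 cells carrying transfected cis-promoter reporter units. Bidirectional curve fitting against DMSO baseline captures gain or loss of signal.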
# [4] = ATG_CMV_CIS: Attagene CIS-FACTORIAL HepG2 Assay for human CMV (Internal Marker) (AID 2282928); details: HepG2 CMV promoter reporter, transcription factor profiling; actives raise or lower the signal;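 also: endpoint acts as a background internal control marker rather than a target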
# Outline: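 24 h chemical treatment, HepG2 with transient multi-reporter transfection; RNA → oligo(dT) RT → PCR → 6-FAM extension → HpaI digest → CE fluorescence. Bidirectional fit, DMSO negative control.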
# [5] = ATG_DR4_LXR_CIS: Attagene CIS-FACTORIAL HepG2 Assay for human Liver X Receptor (LXR), DR4 submotif (AID 2282929); details: HepG2 Attagene DR4 cis-reporter, mRNA transcription; actives raise or lower the signal
# Outline: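 Total RNA from 24 h-treated, MRTU-transfected HepG2 cells underwent reverse transcription, PCR, fluorescent primer extension and restriction digestion before capillary electrophoresis. Both increases and decreases in reporter signal were fitted against DMSO.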
# [6] = ATG_AP_1_CIS: Attagene CIS-FACTORIAL HepG2 Assay for human Activator Protein 1 (AP-1) (AID 2282931); details: HepG2 Attagene cis-factorial AP-1 reporter mRNA; actives raise or lower the signal
# Outline: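 HepG2, transient cis-reporter transfection; 24 h; readout RT-PCR/CE fluorescence; DMSO baseline, gain and loss fitted.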
# [7] = ATG_AP_2_CIS: Attagene CIS-FACTORIAL HepG2 Assay for human Activator Protein 2 (AP-2) (AID 2282932); details: HepG2 AP-2 cis-reporter, Attagene transcription factor profiling; actives raise or lower the signal
# Outline: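 Assay in transfected HepG2 with promoter-regulated reporters, 24 h incubation after dosing. Signal is reporter mRNA fluorescence (RT-PCR, capillary electrophoresis), analysed for both increases and decreases relative to DMSO controls.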
# [8] = ATG_BRE_CIS: Attagene CIS-FACTORIAL HepG2 Assay for human Bone Morphogenetic Protein (BMP) Response Element (BRE) (AID 2282933); details: HepG2 BMP response element reporter, Attagene transcription factor profiling; actives raise or lower the signal
# Outline: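 Endogenous transcription factor activity at a BMP response element was monitored in transfected HepG2 cells 24 h after dosing. Fluorescent RT-PCR products were resolved by capillary electrophoresis, and activity was fitted in both directions versus DMSO.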
# [9] = molecular target: Retinoic acid receptor alpha (Homo sapiens) (UniProt P10276); assay: ATG_DR5_RAR_CIS: Attagene CIS-FACTORIAL HepG2 Assay for human Retinoic Acid Receptor Alpha (RARE), DR5 submotif (AID 2282934); details: HepG2 Attagene cis-factorial RARE DR5 reporter, mRNA; actives raise or lower the signal;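 as to AC50: reporter responds to endogenous RAR alpha beta and gamma in HepG2 not RARA alone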
# Outline: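 HepG2 cells transiently transfected with multiplexed reporter units under cis (DR5 RARE) promoters, so endogenous transcription factor activity is measured. After 24 h compound exposure, reporter mRNA is quantified by RT-PCR with fluorescent labelling and capillary electrophoresis; bidirectional fitting versus DMSO.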
# [10] = molecular target: Transcription factor E2F1 (Homo sapiens) (UniProt Q01094); assay: ATG_E2F_CIS: Attagene CIS-FACTORIAL HepG2 Assay for human E2F Transcription Factor 1 (AID 2282935); details: HepG2 Attagene cis-reporter, E2F reporter RNA transcripts; actives raise or lower the signal
# Outline: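 In this cis-factorial format, endogenous factor activity drives transfected reporters in HepG2; transcripts collected at 24 h are quantified by fluorescence after RT-PCR and capillary separation.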
# [11] = ATG_M_61_CIS: Attagene CIS-FACTORIAL HepG2 Assay for M61 Transcription Factor (Internal Marker) (AID 2282937); details: HepG2 Attagene CIS-FACTORIAL M61 internal marker reporter; actives raise or lower the signal
# Outline: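 Transfect HepG2 with MRTUs; dose 24 h; isolate RNA; reverse-transcribe with DNase I treatment; PCR-amplify, FAM-label and cut with HpaI for 2 h at 37 C; resolve by CE. Bidirectional fitting against DMSO.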
# [12] = ATG_EGR_CIS: Attagene CIS-FACTORIAL HepG2 Assay for human Early Growth Response 1 (EGR1) (AID 2282938); details: HepG2 Attagene CIS-FACTORIAL EGR reporter mRNA; actives raise or lower the signal
# Outline: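 After a 24 h treatment of transiently transfected HepG2 cells, total RNA was reverse-transcribed and reporter sequences PCR-amplified, labelled and run on capillary electrophoresis. Reporters sit under cis-regulatory promoters sensing endogenous factors.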
# [13] = ATG_M_19_CIS: Attagene CIS-FACTORIAL HepG2 Assay for M19 Transcription Factor (Internal Marker) (AID 2282939); details: HepG2 Attagene CIS-FACTORIAL M19 internal marker reporter; actives raise or lower the signal
# Outline: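 Background-control endpoint from a multiplexed HepG2 reporter panel. Cells carrying cis-regulated reporter constructs are treated 24 h, then reporter transcripts are amplified, fluorescently labelled and sized by capillary electrophoresis. DMSO defines baseline.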
# [14] = ATG_ERE_CIS: Attagene CIS-FACTORIAL HepG2 Assay for Estrogen Response Element (ERE) (AID 2282940); details: HepG2 ERE cis-reporter, Attagene RNA transcript; actives raise or lower the signal
# Outline: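 Cells used were human hepatoma HepG2, transfected with multiple reporter transcription units under cis-regulatory promoters. Reporter mRNA, read 24 h post-dosing via fluorescent RT-PCR products on capillary electrophoresis, was fitted bidirectionally relative to DMSO.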
# [15] = ATG_Ets_CIS: Attagene CIS-FACTORIAL HepG2 Assay for human Erythroblast Transformation Specific (ETS) (AID 2282941); details: HepG2 ETS cis-reporter transcription, actives raise or lower the signal
# Outline: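 Cis-regulated reporter mRNA induction in HepG2 (transient transfection), 24 h exposure, RT-PCR plus capillary electrophoresis detection; DMSO serves as negative control and baseline.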
# [16] = molecular target: Hepatocyte nuclear factor 3-beta (Homo sapiens) (UniProt Q9Y261); assay: ATG_FoxA2_CIS: Attagene CIS-FACTORIAL HepG2 Assay for human Forkhead box A2 (FOXA2) (AID 2282942); details: HepG2 cis-reporter transcription factor activity, 24 h; actives raise or lower the signal
# Outline: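 24 h dosing of HepG2 bearing cis-reporter constructs; mRNA readout by RT-PCR/CE fluorescence; bidirectional fit, DMSO baseline.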
# [17] = ATG_FoxO_CIS: Attagene CIS-FACTORIAL HepG2 Assay for human Forkhead box O (FoxO) (AID 2282943); details: HepG2 Attagene cis-reporter, FoxO element, mRNA; actives raise or lower the signal
# Outline: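 HepG2 cells transiently transfected with cis-promoter-driven multiple reporter transcription units; 24 h after chemical dosing, reporter mRNA quantified by RT-PCR, fluorescent primer extension, HpaI digestion and capillary electrophoresis. Bidirectional fitting versus DMSO baseline.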
# [18] = ATG_GATA_CIS: Attagene CIS-FACTORIAL HepG2 Assay for human GATA Binding Protein (AID 2282944); details: HepG2 GATA cis-element reporter, Attagene multiplex mRNA; actives raise or lower the signal
# Outline: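 Endogenous transcription factor activity was captured through cis-promoter-driven reporters in transfected HepG2 cells. After 24 h exposure, reporter transcripts were quantified by RT-PCR with fluorescent capillary electrophoresis, and responses fitted both directions against DMSO.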
# [19] = ATG_E_Box_CIS: Attagene CIS-FACTORIAL HepG2 Assay for human Enhancer Box (E-box) (AID 2282936); details: HepG2 E-box cis-reporter transcription, actives raise or lower the signal
# Outline: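 Measured 24 h post-dosing in HepG2 cells transfected with multiple cis-regulated reporter units, signal being reporter mRNA induction detected by fluorescent RT-PCR with capillary electrophoresis; gain or loss fitted against DMSO.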
# Chain of Retinoic acid receptor alpha (Homo sapiens) (P10276 whole entry, looked up): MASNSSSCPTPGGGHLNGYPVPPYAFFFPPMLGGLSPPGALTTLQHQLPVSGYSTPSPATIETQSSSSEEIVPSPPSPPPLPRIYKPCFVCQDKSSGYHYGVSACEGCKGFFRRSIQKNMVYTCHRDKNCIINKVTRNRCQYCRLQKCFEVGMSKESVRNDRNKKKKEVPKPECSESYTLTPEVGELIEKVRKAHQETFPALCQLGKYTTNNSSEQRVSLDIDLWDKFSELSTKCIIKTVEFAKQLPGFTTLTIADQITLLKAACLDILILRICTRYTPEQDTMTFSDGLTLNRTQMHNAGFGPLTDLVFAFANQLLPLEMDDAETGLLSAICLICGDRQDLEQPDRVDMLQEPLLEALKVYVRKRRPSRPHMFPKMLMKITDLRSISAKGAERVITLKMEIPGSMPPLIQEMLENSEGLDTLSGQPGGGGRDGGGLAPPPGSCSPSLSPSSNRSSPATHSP
# Chain of Transcription factor E2F1 (Homo sapiens) (Q01094 whole entry, looked up): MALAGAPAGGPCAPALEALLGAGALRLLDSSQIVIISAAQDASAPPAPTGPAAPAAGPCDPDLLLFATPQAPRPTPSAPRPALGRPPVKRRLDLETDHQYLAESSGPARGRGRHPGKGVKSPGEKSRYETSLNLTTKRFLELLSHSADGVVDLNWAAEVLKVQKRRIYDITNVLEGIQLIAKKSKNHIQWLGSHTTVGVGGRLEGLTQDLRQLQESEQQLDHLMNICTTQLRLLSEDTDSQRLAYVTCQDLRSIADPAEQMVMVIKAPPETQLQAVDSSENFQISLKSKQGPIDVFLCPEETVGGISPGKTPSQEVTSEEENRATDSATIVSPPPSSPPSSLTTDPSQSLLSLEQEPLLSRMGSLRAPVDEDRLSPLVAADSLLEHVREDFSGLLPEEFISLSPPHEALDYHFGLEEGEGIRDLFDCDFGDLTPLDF
# Chain of Hepatocyte nuclear factor 3-beta (Homo sapiens) (Q9Y261 whole entry, looked up): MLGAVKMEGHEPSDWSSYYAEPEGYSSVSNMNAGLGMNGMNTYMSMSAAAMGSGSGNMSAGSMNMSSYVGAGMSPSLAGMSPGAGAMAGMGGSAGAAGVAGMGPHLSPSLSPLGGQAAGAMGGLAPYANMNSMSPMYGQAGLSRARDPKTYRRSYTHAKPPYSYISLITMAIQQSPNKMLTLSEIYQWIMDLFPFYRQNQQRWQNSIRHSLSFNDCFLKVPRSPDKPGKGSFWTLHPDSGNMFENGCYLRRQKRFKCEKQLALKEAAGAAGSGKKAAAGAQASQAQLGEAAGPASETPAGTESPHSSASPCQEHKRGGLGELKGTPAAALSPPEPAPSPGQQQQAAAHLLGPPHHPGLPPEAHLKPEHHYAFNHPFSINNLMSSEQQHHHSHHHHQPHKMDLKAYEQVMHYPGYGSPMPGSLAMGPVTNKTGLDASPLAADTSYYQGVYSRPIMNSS
# Chain of CCAAT/enhancer-binding protein beta (Homo sapiens) (P17676 whole entry, looked up): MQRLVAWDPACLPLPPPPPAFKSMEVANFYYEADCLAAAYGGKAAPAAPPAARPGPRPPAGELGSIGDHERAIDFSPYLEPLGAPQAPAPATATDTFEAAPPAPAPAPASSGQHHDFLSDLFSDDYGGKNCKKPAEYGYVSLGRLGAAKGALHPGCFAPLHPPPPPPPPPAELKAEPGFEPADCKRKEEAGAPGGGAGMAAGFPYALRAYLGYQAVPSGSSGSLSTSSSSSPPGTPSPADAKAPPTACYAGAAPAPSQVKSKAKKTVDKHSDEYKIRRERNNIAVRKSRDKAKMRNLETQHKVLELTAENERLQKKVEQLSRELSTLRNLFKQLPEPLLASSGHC
smiles,measurement,setting,value
CCC(C)CO (configuration not stated),outcome,[1],inactive
same,outcome,[2],inactive
same,outcome,[3],inactive
same,outcome,[4],inactive
same,outcome,[5],inactive
same,outcome,[6],inactive
same,outcome,[7],inactive
same,outcome,[8],inactive
same,outcome,[9],inactive
same,outcome,[10],inactive
same,outcome,[11],inactive
same,outcome,[12],inactive
same,outcome,[13],inactive
same,outcome,[14],inactive
same,outcome,[15],inactive
same,outcome,[16],inactive
same,outcome,[17],inactive
same,outcome,[18],inactive
FC(F)(F)C(F)(F)C(F)(F)C(F)(F)C(F)(F)C(F)(F)CC[Si](Cl)(Cl)Cl,outcome,[1],inactive
same,outcome,[2],inactive
same,outcome,[3],inactive
same,outcome,[4],inactive
same,outcome,[5],inactive
same,outcome,[6],inactive
same,outcome,[8],inactive
same,outcome,[9],inactive
same,outcome,[19],inactive
same,outcome,[11],inactive
same,outcome,[12],inactive
same,outcome,[13],inactive
same,outcome,[14],inactive
same,outcome,[15],inactive
same,outcome,[16],inactive
same,outcome,[17],inactive
same,outcome,[18],inactive
Cc1cc(=O)[nH]c(C(C)C)n1,outcome,[1],inactive
same,outcome,[2],inactive
same,outcome,[3],inactive
same,outcome,[4],inactive
same,outcome,[5],inactive
same,outcome,[6],inactive
same,outcome,[7],inactive
same,outcome,[8],inactive
same,outcome,[9],inactive
same,outcome,[11],inactive
same,outcome,[12],inactive
same,outcome,[13],inactive
same,outcome,[14],inactive
same,outcome,[15],inactive
same,outcome,[16],inactive
same,outcome,[17],inactive
same,outcome,[18],inactive
CCCC(=O)OCC(COC(=O)CCC)OC(=O)CCC,outcome,[1],inactive
same,outcome,[2],inactive
same,outcome,[3],inactive
same,AC50,[4],69.3 µM (active)
same,outcome,[5],inactive
same,outcome,[6],inactive
same,outcome,[7],inactive
same,AC50,[8],57.5 µM (active)
same,AC50,[9],37.5 µM (active)
same,outcome,[19],inactive
same,outcome,[11],inactive
same,outcome,[12],inactive
same,outcome,[13],inactive
same,outcome,[14],inactive
same,outcome,[15],inactive
same,outcome,[16],inactive
same,outcome,[17],inactive
same,outcome,[18],inactive
O=c1cccc[nH]1,outcome,[1],inactive
same,outcome,[2],inactive
same,outcome,[3],inactive
same,outcome,[4],inactive
same,outcome,[5],inactive
same,outcome,[6],inactive
same,outcome,[7],inactive
same,outcome,[8],inactive
same,outcome,[9],inactive
same,outcome,[11],inactive
same,outcome,[12],inactive
same,outcome,[13],inactive
same,outcome,[15],inactive
same,outcome,[16],inactive
same,outcome,[17],inactive
same,outcome,[18],inactive
CC(C)(C)c1cc(CCC(=O)NCCCCCCNC(=O)CCc2cc(C(C)(C)C)c(O)c(C(C)(C)C)c2)cc(C(C)(C)C)c1O,AC50,[1],50 µM (active)
same,outcome,[2],inactive
same,outcome,[3],inactive
same,outcome,[4],inactive
same,outcome,[5],inactive
same,outcome,[6],inactive
same,outcome,[7],inactive
same,outcome,[8],inactive
same,outcome,[9],inactive
same,outcome,[19],inactive
same,outcome,[11],inactive
same,outcome,[12],inactive
same,outcome,[13],inactive
same,outcome,[15],inactive
same,outcome,[16],inactive
same,outcome,[17],inactive
same,outcome,[18],inactive
CC(C)(C)c1cc(CCC(=O)OCC(COC(=O)CCc2cc(C(C)(C)C)c(O)c(C(C)(C)C)c2)(COC(=O)CCc2cc(C(C)(C)C)c(O)c(C(C)(C)C)c2)COC(=O)CCc2cc(C(C)(C)C)c(O)c(C(C)(C)C)c2)cc(C(C)(C)C)c1O,AC50,[1],0.173 µM (active)
same,outcome,[2],inactive
same,outcome,[3],inactive
same,outcome,[4],inactive
same,outcome,[5],inactive
same,outcome,[6],inactive
same,outcome,[8],inactive
same,outcome,[9],inactive
same,outcome,[10],inactive
same,outcome,[11],inactive
same,outcome,[12],inactive
same,outcome,[13],inactive
same,AC50,[14],7.29 µM (active)
same,outcome,[15],inactive
same,outcome,[16],inactive
same,outcome,[17],inactive
same,outcome,[18],inactive
O=C1OC(=O)c2ccc3c4c(ccc1c24)C(=O)OC3=O,AC50,[1],0.0537 µM (active)
same,outcome,[2],inactive
same,outcome,[3],inactive
same,outcome,[4],inactive
same,outcome,[5],inactive
same,outcome,[6],inactive
same,outcome,[8],inactive
same,outcome,[9],inactive
same,outcome,[10],inactive
same,outcome,[19],inactive
same,outcome,[11],inactive
same,outcome,[12],inactive
same,outcome,[13],inactive
same,outcome,[15],inactive
same,outcome,[16],inactive
same,outcome,[17],inactive
same,outcome,[18],inactive
